Data taken from PubChem BioAssay AID463173 (ICCB-Longwood Screening Facility, Harvard Medical School, 2010).
In all, about 52,000 compounds went through this assay and about 4,300 (8.3%) were called active. The sample holds actives, similar compounds and a random draw of the others, so the mix is not that of the screen. No stated cut-off is given here; in the data, active means survival mostly below about 52% (no sharp cut-off); inactive means mostly above about 56%.

System: DeltatarO mutant
Experiment: growth inhibition of S. aureus wild type versus tarO mutant, primary screen, teichoic acid synthesis inhibitors, RN4220, OD600 (AID 463173)
Details: OD600, 18 h, stronger effect = lower value, screened at 18.75 µg/mL (by protocol)

SMILES	survival
CCc1ccccc1NC(=O)CN(c1ccccc1OC)S(=O)(=O)c1ccc(C)cc1	36% (active)
COc1ccc(-n2c(C)nc3c(cnn3-c3ccc(F)cc3)c2=O)cc1	73% (inactive)
CCc1ccc(NC(=O)CSc2ccc(-c3cccs3)nn2)cc1	72% (inactive)
Cc1cccc(C(=O)N2CCc3cc(CNC(=O)c4cc5ccccc5[nH]4)ccc32)c1	81% (inactive)
CCC(C)NC(=O)c1ccc2c(c1)N(Cc1ccccc1)C(=O)c1ccccc1S2 (centres undefined)	92% (inactive)
COc1ccc(NC(=O)c2cc3nc(-c4ccc(Cl)c(Cl)c4)cc(C(F)(F)F)n3n2)c(OC)c1	47% (active)
CCN(c1ccc(OC)cc1)S(=O)(=O)c1nnc(NC(=O)c2ccccc2Cl)s1	46% (active)
c1ccc(CNc2nc3c(-c4ccccc4)nnn3c3ccccc23)cc1	75% (inactive)
NCc1nc2cccnc2n1Cc1ccccc1Cl	81% (inactive)
CN1CCN(C(=O)c2ccccc2C(=O)O)CC1	96% (inactive)
CCOc1cccc(C(=O)N(Cc2ccc(C(C)C)cc2)C2CCS(=O)(=O)C2)c1 (centres undefined)	40% (active)
CCOc1ccc(N(CC)C(=O)c2cc3c(s2)-c2ccc(Cl)cc2SC3)cc1	81% (inactive)
CCN(c1ccccc1)S(=O)(=O)c1nnc(NC(=O)COc2ccc(OC)cc2)s1	55% (inactive)
CCn1ccc2c(OCC(=O)Nc3ccc(OC)cc3OC)cccc2c1=O	20% (active)
CCOC(=O)CN1C(=O)c2cccnc2Oc2ccccc21	87% (inactive)
O=C(NCCCN1CCN(c2ccccc2F)CC1)c1ccc2nc(Cc3ccccc3)oc2c1	46% (active)
Cc1ccc(NC(=O)CN2C(=O)C(C)(C)c3ccccc32)cc1	78% (inactive)
Cc1ccc(C)c(N2CCN(CCCNC(=O)Cn3ncc4c([nH]c5ccccc54)c3=O)CC2)c1	94% (inactive)
CCN(c1ccccc1)c1nnc(NC(=O)Nc2ccc(C)cc2)s1	89% (inactive)
COc1ccc(CCNC(=O)c2ccc(-n3c(C)cc4c3CCCC4)cc2)cc1OC	74% (inactive)
CN(C)C(=O)c1c(N)no[n+]1[O-]	56% (active)
Cc1ccc2nc(-c3ccc(C)c(NC(=O)CSc4ccc(Cl)cc4)c3)oc2c1	85% (inactive)
Cn1nc(C(=O)NCc2ccc(Cl)cc2)c2c1-c1ccccc1SC2	78% (inactive)
O=C(CSc1cn(CCNC(=O)c2c(F)cccc2F)c2ccccc12)Nc1ccc(F)cc1	128% (inactive)
COc1ccc(CC(=O)NCCc2sc(-c3cccc(F)c3)nc2C)cc1	68% (inactive)
O=C(CSc1nc2c([nH]c3ccccc32)c(=O)n1-c1ccccc1)Nc1cccc(C(F)(F)F)c1	-4% (active)
Cc1ccc(NC(=O)CSc2nc(=O)n(CCCN(C)C)c3c2CCC3)cc1F	71% (inactive)
COc1ccccc1Cc1nc2ccccc2nc1SCC(=O)Nc1cc(Cl)ccc1OC	73% (inactive)
Cc1ccc(C)c(NC(=O)C(C)n2c(=O)cc(C(F)(F)F)c3c(C)nn(C)c32)c1 (centres undefined)	89% (inactive)
